# “And” between values parts separate entries of the source, which are not always exact repeats. Equal values may be shown once. The source made the active and inactive calls. The calls were made as follows: active = hit-call score of the fitted dose curve at least 0.9, where 1 is the maximum; inactive = score below 0.9.
# Read-out: Interleukin-1 alpha (IL1a), IL1A (gene 3552)
# Experiment: BSK_BE3C_IL1a: BioMAP Diversity Plus: BE3C Assay for Interleukin-1 alpha (IL1a) Biomarker Activity (AID 2283016)
# Conditions: primary human bronchial epithelial cells; actives raise or lower the signal
# Experimental: BSK_BE3C is a cell-based, multiplexed-readout assay that uses bronchial epithelial cell, a human lung primary cell, with measurements taken at 24 hours after chemical dosing in a 96-well plate.BSK_BE3C_IL1a is an assay component measured in the BSK_BE3C assay. It measures IL-1a antibody related to regulation of gene expression using ELISA technology.Data from the assay component BSK_BE3C_IL1a was analyzed into 1 assay endpoint. This assay endpoint, BSK_BE3C_IL1a, was analyzed with bidirectional fitting relative to DMSO as the negative control and baseline of activity. Using a type of binding reporter, gain or loss-of-signal activity can be used to understand changes in the signaling as they relate to the gene IL1A. Furthermore, this assay endpoint can be referred to as a primary readout, because this assay has produced multiple assay endpoints where this one serves a signaling function. To generalize the intended target to other relatable targets, this assay endpoint is annotated to the cytokine intended target family, where the subfamily is interleukins.
# The levels of cell surface (or secreted, indicated by the prefix "s") biomarker endpoints were measured by ELISA. Overt cytotoxicity to cells in confluent adherent cultures (all systems other than the BT system) was assessed by measuring total protein levels using sulforhodamine B (SRB) staining in parallel cultures at the time of biomarker measurements, indicated as SRB endpoints. For proliferation assays for adherent cell types, individual cell types are cultured at sub-confluence and relative cell numbers quantified by SRB staining at time points optimized for each system (48 h: 3C and CASM3C systems; 72 h: BT and HDF3CGF systems; 96 h: SAg system). SRB was performed by staining cells with 0.1% SRB after fixation with 10% TCA and reading wells at 560 nm.Viability and proliferation of PBMC (T cells) was quantified by Alamar Blue reduction for the SAg and BT systems. For PBMC viability (referred to as PBMC Cytotoxicity within the assay endpoint names), cells were plated (75,000/well in a 96-well plate) and then chemical samples added for 1 h before addition of activators, SEB and TSST-1 (20 ng/mL final concentration each). Cells were incubated for 90 h. Then, Alamar Blue (20 uL/well) (Invitrogen, Cat DAL1100) was added for 6 h, and the plates were read with a fluorescence microplate reader at 546/580 nm (excitation/emission). For PBMC proliferation, cells were plated and activated as above but incubated for only 16 h prior to addition of Alamar Blue. Plates were read after 6 h.
SMILES,outcome,AC50
Cc1ccc(N=Nc2c(O)ccc3ccccc23)c(C)c1,inactive,–
O=P(O)(O)CCC(F)(F)C(F)(F)C(F)(F)C(F)(F)C(F)(F)C(F)(F)C(F)(F)C(F)(F)F,inactive,–
CC[N+](CC)(CC)Cc1ccccc1,inactive,–
CCCCCc1ccc(O)cc1,–,23.8 µM (active)
CS(=O)(=O)c1ccc([C@@H](CC2CCCC2)C(=O)Nc2cnccn2)cc1Cl,inactive,–
C[C@]12CC[C@@H]3c4ccc(O)cc4CC[C@H]3[C@@H]1C[C@@H](O)[C@@H]2O,inactive,–
O=C1c2ccc(O)c(O)c2C(=O)c2c(O)ccc(O)c21,inactive,–
Oc1ccc(Cc2ccccc2O)cc1,inactive,–
CCCCC(CC)C(=O)O (stereo not given),inactive,–
Cc1cccc2c1ccc1ccccc12,–,5.56 µM (active)
OCC(CO)(CBr)CBr,inactive,–
CN(CCO)S(=O)(=O)C(F)(F)C(F)(F)C(F)(F)C(F)(F)C(F)(F)C(F)(F)C(F)(F)C(F)(F)F,inactive,–
Cc1ccc(C(=O)c2ccccc2)cc1,inactive,–
OCC(F)(F)C(F)(F)C(F)(F)C(F)(F)C(F)(F)C(F)(F)C(F)(F)C(F)(F)C(F)(F)C(F)(F)C(F)(F)F,inactive,–
CCCCCCCCCCCCCCCCCC[N+](C)(C)Cc1ccccc1,–,3.96 µM (active)
N=C(N)c1ccc(OCCCCCOc2ccc(C(=N)N)cc2)cc1,inactive,–
O=C1NS(=O)(=O)c2ccccc21,inactive,–
C=CC(=C)CC/C=C(\C)CCC=C(C)C,inactive,–
C=COC(=O)C(C)(C)CCCCCC,–,34.9 µM (active)
NC(=NCCCCCCN=C(N)/N=C(\N)Nc1ccc(Cl)cc1)/N=C(\N)Nc1ccc(Cl)cc1,–,4.74 µM (active)

SMILES,outcome,AC50
O=C(O)CCC(F)(F)C(F)(F)C(F)(F)C(F)(F)C(F)(F)F,inactive,–
COc1cccc(O)c1,inactive,–
O=C(O)CCC(F)(F)C(F)(F)C(F)(F)C(F)(F)C(F)(F)C(F)(F)F,inactive,–
O=C(NO)c1ccccc1,inactive,–
O=C(c1ccccc1)c1ccccc1,inactive,–
COCN(COC)c1nc(N(COC)COC)nc(N(COC)COC)n1,inactive,–
CCC(C)c1ccccc1O (stereo not given),inactive,–
CCCCC(CC)C(=O)OCCOCCOCCOCCOC(=O)C(CC)CCCC (stereo not given),inactive,–
C=CC(=O)OCCC(F)(F)C(F)(F)C(F)(F)C(F)(F)C(F)(F)C(F)(F)C(F)(F)C(F)(F)F,inactive,–
CCCCc1oc2ccccc2c1C(=O)c1cc(I)c(OCCN(CC)CC)c(I)c1,–,17.1 µM (active)
Cc1[nH]nc2c1N=C(c1ccccc1Cl)c1cc([N+](=O)[O-])ccc1N2,–,7.77 µM (active)
O=P(O)(O)CCC(F)(F)C(F)(F)C(F)(F)C(F)(F)C(F)(F)C(F)(F)F,inactive,–
CC1=NN(c2ccccc2)C(=O)C1,inactive,–
CCCCCCCCCCCCOS(=O)(=O)O,inactive,–
Clc1ccc(Nc2nnc(Cc3ccncc3)c3ccccc23)cc1,–,1.67 µM (active)
CC(=O)Nc1ccc(O)cc1,inactive,–
CCCCCCCCCCCC,–,9.52 µM (active) and 8.11 µM (active)
O=C(CCCN1CCC(O)(c2ccc(Cl)cc2)CC1)c1ccc(F)cc1,inactive,–
O=C(NCc1ncc(C(F)(F)F)cc1Cl)c1c(Cl)cccc1Cl,inactive,–
CN(C)c1ccc(C(=C2C=CC(=[N+](C)C)C=C2)c2ccccc2)cc1,–,0.214 µM (active)
